Arbovirus inh = blocks arbovirus infection. 0.37% of 200,000 active. inhibition, % at 10 µM. AID 1251. arbovirus infection cell-based antiviral screen; in the data active = inhibition above about 30%
Bim-Bcl-2 = disrupts Bim peptide binding to human Bcl-2; 0.06% of 190,000 active; AID 950; P10415; inhibition, % at 10 µM; Bead-based flow cytometry, Bim peptide-Bcl-2 binding; in the data active = inhibition above about 40%
Target sequence (P10415 whole entry, looked up): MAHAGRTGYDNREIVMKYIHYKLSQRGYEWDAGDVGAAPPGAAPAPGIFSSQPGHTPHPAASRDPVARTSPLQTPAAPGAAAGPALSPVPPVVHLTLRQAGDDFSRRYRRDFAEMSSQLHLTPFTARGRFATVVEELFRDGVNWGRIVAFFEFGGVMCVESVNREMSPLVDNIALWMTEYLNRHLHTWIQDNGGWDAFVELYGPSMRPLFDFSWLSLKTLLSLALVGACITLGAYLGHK
Bim-Bcl-W = inhibitors of Bim-Bcl-W interaction, human; bead-based flow cytometry, Bim peptide-Bcl-W binding; Q92843; inhibition, % at 10 µM; 0.02% of 190,000 active;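 note: higher means less fluorescent Bim peptide bound to Bcl-W beads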
Bcl-XL Bim block = inhibitors of Bim-Bcl-XL interaction, human; Q07817; Bim peptide-Bcl-XL binding, bead flow cytometry, fluorescence; 0.04% of 190,000 active; inhibition, % at 10 µM; AID 1007
Bcl-B Bim block = human Bim-Bcl-B interaction inhibition | bead-based flow cytometry, Bim peptide-Bcl-B binding | inhibition, % at 10 µM | 0.073% of 190,000 active | AID 951
Target sequence (Q9HD36 whole entry, looked up): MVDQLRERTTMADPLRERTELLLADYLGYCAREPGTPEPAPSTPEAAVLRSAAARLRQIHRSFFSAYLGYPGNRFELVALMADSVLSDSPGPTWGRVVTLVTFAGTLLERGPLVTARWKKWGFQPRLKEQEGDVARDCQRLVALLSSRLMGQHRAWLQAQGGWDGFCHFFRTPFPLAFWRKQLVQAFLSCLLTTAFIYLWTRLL
Bfl-1 Bim block = inhibitors of Bim-Bfl-1 interaction, human; Q16548; Bead-based flow cytometry, Bim-Bfl-1 binding inhibition; inhibition, % at 10 µM; 0.12% of 190,000 active; AID 1008
Of the large screens only hits and unclear results are named; the others gave an inactive call. In the library only some 0.56% were active in any assay of this set; here they are far more common. Cut-off read from the data, not from the text of the source, unless noted: active = inhibition above about 40%.

COC(=O)c1cc2c(-c3ccccc3)cc3ccccn3c-2c1C(=O)OC	none
O=C1CC(/C=C/c2ccncc2)=Nc2ccccc2N1	none
COc1cc(C=Nc2cccc(C)c2)c(O)c([N+](=O)[O-])c1	Bim-Bcl-2 44, Bcl-B Bim block 58, Bfl-1 Bim block 42
CCOC(=O)c1c2c3c(cccc3[nH]c1=O)C(=O)c1ccccc1-2	none
Cc1ccccc1N=C1NC(=O)/C(=C/c2cccn2-c2cccc(C(=O)O)c2)S1	Arbovirus inh 76
COc1ccc(-c2nnc(SC(C(=O)c3c[nH]c4ccccc34)c3ccccc3)n2N)cc1OC (configuration not stated)	none
O=C(C1CCCN(Cc2nc(-c3ccc(Cl)cc3)no2)C1)N1CCOCC1 (configuration not stated)	none
COc1ccc(-n2c(Cc3cccn3C)nnc2SCC(=O)Nc2cccc(Cl)c2)cc1	Arbovirus inh 36.3
COc1ccc2c(c1)C(C)=CC(C)(C)N2S(=O)(=O)c1ccc(Br)cc1	none
CN(C(=O)c1coc(=O)c2ccccc12)c1ccc(Br)cc1	Arbovirus inh 40
COc1ccc(NS(=O)(=O)c2cc(NC(=O)/C=C/c3cccs3)ccc2N2CCOCC2)cc1	Arbovirus inh 64
CC1=Nc2ccccc2/C1=C/c1c(N)n2c(S(=O)(=O)C(C)C)nsc2nc1=O	Arbovirus inh 39
COc1ccc(-c2csc(Nc3ccc(C)cn3)n2)cc1OC	Arbovirus inh 53
Cc1noc(C)c1COC(=O)C(c1ccccc1)c1ccccc1	none
CC(C)CCNC(=O)CCCC1=NS(=O)(=O)c2ccccc2N1	none
O=S1(=O)N=C(N(CCO)/N=C/c2ccncc2)c2ccccc21	Bcl-XL Bim block 40.0
C/C(=N\NC(=O)Cc1cccn1C)c1ccc2ccccc2c1	Bim-Bcl-2 50, Bcl-B Bim block 46
Cc1csc(NC(=O)c2c(O)c3c(n(CC(C)C)c2=O)CCCC3)n1	Arbovirus inh 55
O=C1CC(c2cccc([N+](=O)[O-])c2)c2ccc3ccccc3c2N1 (configuration not stated)	Arbovirus inh 36
COc1ccc(N2C(=O)C3ON(C4SC(=S)N(C)C4(C)C)C(c4ccc(Cl)cc4)C3C2=O)cc1 (configuration not stated)	none
CSc1nsc2nc(=O)c(/C=C3\C(C)=Nc4ccc(C)cc43)c(N)n12	none
Cc1cccc2cc(C3CC(c4ccco4)=NN3C(=O)CCC(=O)O)c(Cl)nc12 (configuration not stated)	none
O=C(Nc1ccccc1)Nc1ccc2ncoc2c1	Bim-Bcl-2 41, Bcl-XL Bim block 59, Bcl-B Bim block 52
COCCNC(=O)Cn1cc(/C=N/NC(=O)c2ccc(Oc3ccc(O)cc3)cc2)c2ccccc21	none
COc1ccc(-n2cccc2/C=C2\C(=N)N3N=C(C(C)C)SC3=NC2=O)cc1	Arbovirus inh 30
O=C(/C=C/c1ccccc1)Nc1scc(-c2ccccc2)c1C(=O)O	Arbovirus inh 73
Cc1ccc(NC(=O)c2c(O)c3ccccc3n(C)c2=O)nc1	Arbovirus inh 33.1
CCOC(=O)COc1c(Cl)cc(C2NC(=S)NC(c3ccccc3)=C2C(C)=O)cc1OCC (configuration not stated)	none
CCOc1ccc(-n2c(=O)c3c4c(sc3n(CC(=O)NCC3CCCO3)c2=O)CCCC4)cc1 (configuration not stated)	none
CCOc1ccc(-n2c(C)cc(/C=C3/C(=N)N4C(=NC3=O)SN=C4S(C)(=O)=O)c2C)cc1	Arbovirus inh 42
O=c1/c(=C\c2cccnc2)sc2nc3ccccc3n12	none
CC1=CCC(/C=N\Nc2nnc3c(n2)[nH]c2ccccc23)CC1 (configuration not stated)	none
c1ccc(C2CCC3(CC2)Oc2ccccc2C2CC(c4cccnc4)=NN23)cc1 (configuration not stated)	none
Cc1ccc(C2CCN(C(=S)NC(C)C)C2)cc1 (configuration not stated)	none
COC(=O)c1ccccc1NC(=O)CN1CCC(n2nnc3cc(C(F)(F)F)ccc32)CC1	Arbovirus inh 31.7
O=C(Nc1sc2c(c1C(=O)NCC1CCCO1)CCCC2)c1cccs1 (configuration not stated)	none
O=c1/c(=C/c2ccc(O)c([N+](=O)[O-])c2)sc2nc3ccccc3n12	Arbovirus inh 30.5
O=C(CCl)N=c1sccn1Cc1cccc2ccccc12	Arbovirus inh 31
Cc1nn(CCC#N)c2nc(C(F)(F)F)[nH]c(=O)c12	none
O=C(Nc1nc2c(s1)CCCC2)c1ccc2ncsc2c1	none
O=C1CC(c2ccsc2)c2ccc3ccccc3c2N1 (configuration not stated)	none
CCCNc1nc2c(c(=O)n(C)c(=O)n2C)n1CCc1ccccc1	none
CSc1nnc2c3cc(C)ccc3n(Cc3ccccc3)c2n1	Bim-Bcl-2 48.0
CC(C)CCN(C(=S)NC(=O)C1CCCCC1)c1c(N)n(Cc2ccccc2)c(=O)[nH]c1=O	Arbovirus inh 32
CCCn1c(C)cc(-c2csc(N)n2)c1C	Bcl-B Bim block 46
COC(=O)c1c(C(=O)OC)c2cccc3cc(-c4ccccc4)c4ccc1c4n32	Bfl-1 Bim block 44
Cc1nc(C)c(C(=O)NNS(=O)(=O)c2ccc3ccccc3c2)s1	none
COc1ccc(C(=O)/C=C/c2ccc(OC)c(Cn3nnc4ccccc43)c2)cc1	Arbovirus inh 36.9
CCOc1ccc(NC(=O)Nc2cc(-c3ccccc3)sc2C(=O)OC)cc1	Arbovirus inh 34
COC(=O)c1sc(-c2ccccc2)cc1NC(=O)C1CC1	none
Cc1ccc(Cl)c(OCCCCN(C)Cc2ccccc2)c1	none
Cc1nc(=S)c2ccccc2[nH]1	Bim-Bcl-2 87, Bcl-B Bim block 85, Bfl-1 Bim block 68
Cc1ccc2cc3cc(C(=O)N(CC(=O)NC4CCCC4)c4cccc(C)c4C)sc3nc2c1	none
COCCn1c(N)c(C(=O)Nc2sc3c(c2C(=O)OC)CCCC3)c2nc3ccccc3nc21	Bcl-XL Bim block 41.0
Nc1[nH]nc2nc(NCc3ccccc3)c3c(c12)CCN(Cc1ccccc1)C3	Arbovirus inh 49
CCN(c1ccccc1)S(=O)(=O)c1ccc(C(=O)OC(C)C(=O)NCCC2=CCCCC2)cc1 (configuration not stated)	none
COc1ccc(C(=O)NCCCc2nc3ccccc3n2Cc2ccccc2C)cc1OC	none
CCN(c1ccc(NC(=O)COC(=O)CCc2cc(OC)c(OC)c(OC)c2)cc1)C(C)C	none
O=C(Nc1ccccc1)n1cc(-c2ccccn2)c(N2CCOCC2)n1	none
COc1cccc(C2CC(c3ccc(Cl)cc3Cl)Nc3nc(N)nn32)c1 (configuration not stated)	Arbovirus inh 41
COc1ccccc1NC(=O)CN1CCC(n2nnc3cc(F)ccc32)CC1	none
Cc1ccc(C)c(Oc2ncnc(N)c2[N+](=O)[O-])c1	Bcl-XL Bim block 46, Bfl-1 Bim block 43
COc1ccc(-c2csc(NC(=O)Cc3cccc4ccccc34)c2C(=O)O)cc1	Arbovirus inh 47
O=C(Nc1nc(-c2ccccc2)cs1)c1ccc(=O)[nH]c1	Arbovirus inh 38
S=c1[nH]ncn2c1cc1oc3ccccc3c12	none
O=C(Nc1nc(-c2ccccc2)ns1)c1cccs1	Arbovirus inh 30
Cc1ccc(C(=O)Nc2ccccc2-c2ccccc2)o1	none

Compound activity deposited in PubChem by several laboratories.
